This is a sample that favours compounds with a hit; in the whole collection about 2.5% have one here.
D2 antagonist – D2 dopamine receptor (human) antagonism; P14416; HEK293 TREx D2 cells, calcium flux, dopamine EC80; 2% of 340,000 active; inhibition, % at 10 µM; in the data active = inhibition above about 30%; inactive = below that, where a call was filed
Target sequence (P14416 whole entry, looked up): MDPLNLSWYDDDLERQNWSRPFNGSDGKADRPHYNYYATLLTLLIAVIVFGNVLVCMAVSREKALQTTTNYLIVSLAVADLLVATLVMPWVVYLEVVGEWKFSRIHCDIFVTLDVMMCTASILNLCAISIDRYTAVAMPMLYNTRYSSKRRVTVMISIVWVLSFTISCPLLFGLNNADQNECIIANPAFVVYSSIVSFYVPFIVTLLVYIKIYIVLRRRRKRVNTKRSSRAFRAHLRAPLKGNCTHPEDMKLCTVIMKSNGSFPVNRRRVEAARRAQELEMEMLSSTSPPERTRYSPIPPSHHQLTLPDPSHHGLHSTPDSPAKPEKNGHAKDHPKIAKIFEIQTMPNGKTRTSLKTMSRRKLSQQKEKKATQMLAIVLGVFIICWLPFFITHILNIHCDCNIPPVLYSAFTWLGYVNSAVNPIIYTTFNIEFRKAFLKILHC
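Tetracycline-induced HEK293 TREx cells expressing D2 receptor forced-coupled to calcium signalling, loaded with no-wash calcium dye. Compounds added and calcium flux read 180 s, then dopamine added at EC80 and read a further 180 s.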
D2 ag-1 – human D2 receptor agonism in beta-arrestin assay | P14416 | DiscoveRx PathHunter D2 beta-arrestin, luminescence, 90 min; 100% = 57 uM dopamine signal | activation, % (no concentration beside the values) | 0.084% of 360,000 active; in the data active = activation above about 40%; inconclusive = between about 15% and that limit
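DiscoveRx PathHunter D2 beta-arrestin cells (2,100/well) attached overnight, then compound-stimulated 90 min at 37 C in HBSS/10 mM HEPES/0.1% Tween-20 buffer; beta-galactosidase complementation read by luminescence after 1 h at ambient temperature. Dopamine 57 uM final (EC100) as control.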
D2 ag-2 – D2 dopamine receptor (human) agonism; HEK293 T-REx D2 cells, calcium flux agonist mode; activation, % at 2 µM; 0.53% of 340,000 active; AID 485358;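 active = activation over 3 SD above normal in the single-dose calcium agonist read, cut at about 30% in these data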
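Tetracycline-induced HEK293 T-REx cells with force-coupled D2 receptor, plated overnight at 30 C, loaded with no-wash calcium dye. After a 10 s baseline, compound was pin-added and calcium flux read kinetically for 180 s; calcium rises flagged agonists.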
D2 PAM-1 – positive allosteric modulators of human D2 dopamine receptor; P14416; DiscoveRx D2 beta-arrestin cells, luminescence, 90 min; 100% = 57 uM dopamine signal; potentiation, % (test concentration not listed); 0.23% of 360,000 active; in the data active = potentiation above about 50%; inconclusive = mostly about 30% to 49%
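D2 cells co-treated with compound plus 50 nM dopamine (EC20) for 90 min at 37 deg C to detect potentiation. Beta-arrestin recruitment was read as enzyme-fragment luminescence after 1 h at ambient temperature. Full response was set by 57 uM dopamine.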
D2 PAM-2 – positively modulates the human D2 dopamine receptor allosterically; HEK293 T-REx D2, calcium flux, EC20 dopamine potentiation; potentiation, % at 10 µM; 0.34% of 340,000 active;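 active = potentiation over 3 SD above the plate norm, cut at about 30% in these data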
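Primary screen. Calcium kinetics in induced HEK293 T-REx D2 cells: compound pre-addition 180 s, EC20 dopamine, 180 s more.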
Anesthetic bind – binds horse apoferritin like a general anesthetic; apoferritin/1-aminoanthracene competitive binding, fluorescence; Potency, µM (series often up to 77.5 µM), most hits filed as inhibitors; 0.074% of 350,000 active; note: nearly all actives have a fitted effect of over 20% in size
Target sequence (P02791 2-175 limits assumed): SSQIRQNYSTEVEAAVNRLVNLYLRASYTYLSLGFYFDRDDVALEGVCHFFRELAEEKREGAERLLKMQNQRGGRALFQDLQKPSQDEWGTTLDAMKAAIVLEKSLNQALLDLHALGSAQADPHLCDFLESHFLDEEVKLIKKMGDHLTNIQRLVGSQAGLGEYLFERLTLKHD
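Horse-spleen apoferritin (10 uM) was mixed with 50% saturated 1-aminoanthracene in PBS, exposed to compounds for 10 min at room temperature, and read for fluorescence (ex 380 nm, em 535 nm). Competitive displacement was fitted with a four-parameter Hill equation.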
D3 ag – confirmation of human D3 dopamine receptor agonists, beta-arrestin; shares compounds with D2 ag-2; Potency, µM (doses to about 76.9 µM), actives largely listed as activators; 4% of 2,300 active; DiscoveRx D3 beta-arrestin cells, luminescence, 90 min; note: nearly all actives have a fitted effect of over 70% in size
D2 ag-3 – D2 receptor agonism, beta-arrestin counterscreen; 5.9% of 2,300 active; DiscoveRx PathHunter D2 beta-arrestin, luminescence, 90 min; response scale: percent relative to full dopamine signal; shares compounds with D2 ag-2; Potency, µM (titrated, usually from 76.9 µM), usual class: activators; note: nearly all actives have a fitted effect of over 70% in size
Each line names hits and unclear results; the compound was inactive in the other large screens (follow-up assays come after a bar, where shown). Unless noted, calls come from the whole dose curve; as a rule, active = well fitted curve in the direction sought with a large enough effect; inconclusive = small, poorly fitted or top-dose-only effect, or another doubt; inactive = no such curve, though single readings can be large; an effect the other way counts as inactive or inconclusive.

O=C(CN1CCN(c2ccccn2)CC1)Nc1ccc2ccccc2c1	none | D3 ag inactive | D2 ag-3 inactive
Cn1cc[nH]c1=S	none | D3 ag inactive | D2 ag-3 inactive
CCOc1cc(C)c(Cl)cc1S(=O)(=O)NCCOC	D2 antagonist 32, D2 ag-2 59 | D3 ag inactive | D2 ag-3 inactive
Cc1cccc(N2C(=O)CN(Cc3cccs3)C2=S)c1	Anesthetic bind inconclusive
CN(CCOc1ccc(Cl)cc1)Cc1cccc(S(=O)(=O)N(C)C)c1	D2 antagonist 48.3, D2 ag-2 70.1 | D3 ag 7.08µM | D2 ag-3 inconclusive
CCSC1=N/C(=C\c2ccc3c(c2)OCO3)C(=O)S1	D2 antagonist 30 | D3 ag inactive | D2 ag-3 inactive
COc1cccc(CN2CCN(C(=O)c3cccs3)CC2)c1OC	D2 antagonist 70.9, D2 ag-1 inconclusive, D2 ag-2 90.3 | D3 ag inconclusive | D2 ag-3 inconclusive
CCCN(CC(=O)Nc1ccc(Cl)cc1Cl)C(=O)/C=C/c1ccco1	D2 ag-2 41.6 | D3 ag inactive | D2 ag-3 inactive
O=c1/c(=C\c2cc([N+](=O)[O-])cc([N+](=O)[O-])c2O)sc2nc3ccccc3n12	D2 antagonist 31, Anesthetic bind inconclusive | D3 ag inactive | D2 ag-3 inactive
OC[C@@H](O)CN1CCN(c2ccccc2)CC1	none (no result: D2 antagonist, D2 ag-1, D2 ag-2, D2 PAM-1, D2 PAM-2)
C=CCOC(Cn1ccnc1)c1ccc(Cl)cc1Cl (stereo unspecified)	none (no result: Anesthetic bind)
Cc1ccc(NC(=O)C2=NNC(=O)CC2)cc1F	none
COc1ccc(/[N+]([O-])=C/c2ccco2)cc1	none (no result: Anesthetic bind) | D3 ag inactive | D2 ag-3 inactive
COc1ccc(CCN(C)C(=O)Cc2ccc(-c3ccccc3)cc2)cc1OC	none (no result: D2 PAM-2)
CCOc1ccc2[nH]c(C)c(CN3CCCCCC3)c(=O)c2c1	none
CC(=O)c1cccc(OCc2cc(C(=O)NC3CCN(Cc4ccccc4)CC3)no2)c1	Anesthetic bind inconclusive
CC(C)NCC1CCc2cc(CO)c([N+](=O)[O-])cc2N1 (stereo unspecified)	D2 ag-2 42 | D3 ag inactive | D2 ag-3 inactive
CC1CC(C)CN(CCCNC(=O)CN2C(=O)CSc3ccc(S(=O)(=O)N4CCOCC4)cc32)C1 (stereo unspecified)	D2 antagonist 40 | D3 ag inactive | D2 ag-3 inactive
C=CCN=c1scc(-c2ccco2)n1/N=C/c1ccc(O)c(O)c1O	D2 antagonist 88.1, D2 ag-1 90.0, D2 ag-2 74.2, D2 PAM-1 101.1 | D3 ag 39.8µM | D2 ag-3 35.5µM
COC(=O)c1cc2sccc2n1CC(=O)Nc1ccc(OC)c(OC)c1OC	none
CCOc1ccccc1NC(=O)N1CCCC1C(=O)NCc1cccs1 (stereo unspecified)	none
O=C(NNC(=O)c1ccc([N+](=O)[O-])cc1)c1ccc(NS(=O)(=O)c2cccs2)cc1	none (no result: D2 antagonist, D2 ag-2, D2 PAM-2, Anesthetic bind)
Cc1cccc(CC(=O)Nc2cccnc2)c1	none | D3 ag inactive | D2 ag-3 inactive
C=CCc1ccc(OCC(O)CN2CCN(c3ccccc3OC)CC2)c(OC)c1 (stereo unspecified)	none
O=C(CN1CCc2ccccc2C1)Nc1ccccc1F	D2 antagonist 64.5, D2 ag-1 inconclusive, D2 ag-2 46.7, Anesthetic bind inconclusive | D3 ag inconclusive | D2 ag-3 inactive
Oc1ccc(-c2csc(-c3cccnc3)n2)cc1O	D2 ag-2 31 | D3 ag 16µM | D2 ag-3 inactive
O=C(CN1CCN(c2ccccn2)CC1)Nc1cccc(S(=O)(=O)N2CCOCC2)c1	D2 ag-2 42.0 | D3 ag inactive | D2 ag-3 inconclusive
COc1ccccc1NS(=O)(=O)c1cc([N+](=O)[O-])ccc1N/N=C/c1c(C)[nH]c2ccccc12	none | D3 ag inactive | D2 ag-3 inactive
CC(=O)c1ccc(OCC(O)CN2CCOCC2)cc1 (stereo unspecified)	none
O=C(CN1CCN(c2ccccn2)CC1)Nc1cccc(F)c1	none | D3 ag inactive | D2 ag-3 inactive
O=C(c1oc(=O)c2ccccc2c1-c1ccccc1)N1CCC(O)CC1	none | D3 ag inactive | D2 ag-3 inactive
O=C(c1[nH]nc2c1CCc1ccccc1-2)N1CCN(Cc2ccc3c(c2)OCO3)CC1	D2 antagonist 71, D2 ag-1 inconclusive | D3 ag inactive | D2 ag-3 inconclusive
CC(CCc1ccc(O)cc1)N(C)CCc1ccccc1 (stereo unspecified)	D2 antagonist 90.7, D2 ag-2 38.7 | D3 ag inactive | D2 ag-3 inactive
COc1ccc(/C=C/C(=O)NC(=S)NNC(=O)c2cccnc2)cc1OC	none
S=C(Nc1cccc2ccccc12)NN1CCCCCC1	none (no result: D2 antagonist, D2 ag-2, D2 PAM-2, Anesthetic bind)
CC(C(=O)Nc1cccc(S(=O)(=O)N2CCOCC2)c1)N1CCN(C/C=C/c2ccccc2)CC1 (stereo unspecified)	D2 antagonist 79.9, D2 ag-2 51.3 | D3 ag inconclusive | D2 ag-3 inactive
CC(=O)Nc1ccc(OCC(O)CN2CCN(c3cccc(Cl)c3)CC2)cc1 (stereo unspecified)	D2 antagonist 83, D2 ag-1 inconclusive, D2 ag-2 76 | D3 ag inconclusive | D2 ag-3 inconclusive
CC(=O)N1C(O)CC(C)N1c1ccccc1 (stereo unspecified)	none | D3 ag inactive | D2 ag-3 inactive
CCOc1ccc(/C=N/NC(=O)c2ccc(O)cc2)cc1CN1CC2CC(C1)c1cccc(=O)n1C2 (stereo unspecified)	none (no result: D2 antagonist, D2 ag-2, Anesthetic bind) | D3 ag inactive | D2 ag-3 inactive
O=C(CN1CCN(c2ccccn2)CC1)Nc1ccccc1Br	D2 antagonist 38.0, D2 ag-1 inconclusive, D2 ag-2 46.7 | D3 ag inactive | D2 ag-3 inactive
C/C(O)=c1/ccc2cccc3nc(C)nc1c23	none | D3 ag inconclusive | D2 ag-3 inactive
O=C(CN(Cc1ccc(F)cc1)C(=O)CNS(=O)(=O)c1ccc(F)cc1)NCC1CCCO1 (stereo unspecified)	none | D3 ag inactive | D2 ag-3 inactive
CCCC(=O)Nc1ccccc1NC(=O)c1ccc(OCC)c(OCC)c1	none
Cc1cc(NC(=O)C(=O)NCCN2CCN(C(=O)c3cccs3)CC2)ccc1Br	none | D3 ag inactive | D2 ag-3 inactive
COc1cc2c(cc1OC)C1(C)N(CC2)C(C(C)=O)=NN1c1ccc(Cl)cc1 (stereo unspecified)	none
O=C(CSc1nc2cc(C(=O)O)ccc2c(=O)n1-c1ccc(F)cc1)Nc1ccc(F)c(F)c1F	none
